Screens: PubChem, several laboratories
In the library only some 2.8% were active in any assay of this set; here they are far more common.
SENP6 inh = blocks the human protease SENP6. Recombinant SENP6 catalytic domain, aminoluciferin luminescence. AID 2599. inhibition, % at 10 µM. 330,000 compounds, 1.8% hits;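 active = inhibition above about 50% at the single tested dose, limit read from the data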;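 also: plate controls were DMSO wells with enzyme for no effect and DMSO wells lacking enzyme for full effect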
SENP8 block-1 = blocks human SENP8 cleavage of Nedd8 substrate; inhibition, % at 20 µM; 360,000 compounds, 0.64% hits; recombinant SENP8, Nedd8 substrate fluorescence; Q96LD8; in the data active = inhibition mostly above about 40%, no sharp cut-off; inactive = mostly below about 27%
Target sequence (Q96LD8 whole entry, looked up): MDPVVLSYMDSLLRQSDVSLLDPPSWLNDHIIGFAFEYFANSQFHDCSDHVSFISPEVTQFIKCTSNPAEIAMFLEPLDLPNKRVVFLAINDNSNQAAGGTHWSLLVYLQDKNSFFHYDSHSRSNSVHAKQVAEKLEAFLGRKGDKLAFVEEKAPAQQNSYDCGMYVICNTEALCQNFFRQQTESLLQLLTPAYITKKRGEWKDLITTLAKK
SENP7 inh = inhibitors of human SENP7 protease | 330,000 compounds, 1.5% hits | AID 434973 | inhibition, % at 5 µM | Q9BQF6 | recombinant SENP7, Z-RLRGG-aminoluciferin luminescence, 40 min;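 active = inhibition above about 50% at the single test dose, limit read from the data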;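 also: plate controls were DMSO with enzyme for no effect and no enzyme buffer wells for full effect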
HSP90 inh = inhibitors of HSP90 luciferase refolding in rabbit reticulocyte lysate. inhibition, % at 5.6 µM. 290,000 compounds, 0.91% hits. luciferase refolding luminescence, 3 h;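 active = inhibition above the screen-wide mean plus 3 SD, computed separately per campaign, cut at about 16% in these data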;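 also: 0% = DMSO wells and 100% = 60 µM geldanamycin wells; inhibitors lower the luminescence because luciferase stays unfolded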
Platelet DG rel = platelet dense granule release activity | human platelet-rich plasma, SFLLRN dense granule ATP release, luminescence | 300,000 compounds, 0.22% hits | inhibition, %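 (compounds screened at 7.5 µM in platelet-rich plasma)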 | AID 1663;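 active = mean replicate score, as percent of positive control, at or above 50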
SENP8 block-2 = SENP8 protease inhibition; Q96LD8; purified SENP8, Z-RLRGG-aminoluciferin cleavage, luminescence; inhibition, % at 10 µM; 330,000 compounds, 1.2% hits; AID 2540; in the data active = inhibition above about 50%
HSP90 confirm = confirmation of HSP90 inhibitors; inhibition, % at 5.9 µM; shares compounds with HSP90 inh; AID 1846; 2,300 compounds, 64% hits; rabbit reticulocyte lysate, luciferase refolding luminescence, 3 h; in the data active = inhibition above about 18%;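 also: 0% = vehicle wells and 100% = reference inhibitor wells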
FLuc counter = counter-screen for HSP90 inhibitors: inhibitors of firefly luciferase. inhibition, % at 5.9 µM. purified native firefly luciferase, luminescence. 2,300 compounds, 48% hits. AID 1847. shares compounds with HSP90 inh;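 active = inhibition above the mean inhibition of all tested sample wells plus 3 SD, cut at about 10% in these data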;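 also: 0% = DMSO with luciferase and 100% = wells lacking luciferase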
SENP8 confirm = confirmation of human SENP8 protease inhibitors; shares compounds with SENP7 inh; AID 488912; Recombinant SENP8, Z-RLRGG-aminoluciferin luminescence, 60 min; inhibition, % at 12.5 µM; 6,200 compounds, 40% hits;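 active = mean inhibition across replicates above about 50%, limit read from the data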
SENP6 confirm = confirmation of human SENP6 protease inhibitors | shares compounds with SENP7 inh | recombinant SENP6, Z-RLRGG-aminoluciferin luminescence | inhibition, % at 12.5 µM | 6,200 compounds, 58% hits
SENP7 confirm = confirmation of human SENP7 protease inhibitors. inhibition, % at 12.5 µM. recombinant SENP7, Z-RLRGG-aminoluciferin luminescence, 40 min. 6,200 compounds, 69% hits. shares compounds with SENP7 inh
Casp3 SENP sel = caspase-3 inhibition (SENP selectivity assay) | shares compounds with SENP7 inh | purified caspase-3, Z-DEVD-aminoluciferin luminescence, 60 min | inhibition, % at 12.5 µM | 6,200 compounds, 60% hits;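 active = mean inhibition above about 50%, limit read from the data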;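 also: plate controls were enzyme with DMSO for no effect and wells without caspase-3 for full effect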
Target sequence (P42574 28-227 limits assumed): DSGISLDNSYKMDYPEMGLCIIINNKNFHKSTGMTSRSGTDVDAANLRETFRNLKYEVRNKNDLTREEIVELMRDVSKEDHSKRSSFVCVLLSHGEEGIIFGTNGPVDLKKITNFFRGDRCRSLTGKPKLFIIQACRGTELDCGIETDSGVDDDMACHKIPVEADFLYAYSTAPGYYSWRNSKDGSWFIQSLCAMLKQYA
Luc interf = interferes with luciferase luminescence in SENP counter-screen. shares compounds with SENP7 inh. Pre-incubated SENP8/Z-RLRGG-aminoluciferin, luciferase luminescence interference. inhibition, % at 12.5 µM. 6,200 compounds, 39% hits. AID 488919;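 active = mean inhibition above about 50% when retested at one dose, limit read from the data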;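 also: plate controls were DMSO wells with completed reaction for no effect and substrate without enzyme for full effect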
Numbers without * were called inactive; · = not tested or not shown.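 The calls were made as follows, unless noted: active = mean inhibition above about 50% in the one-dose retest (limit read from the data); inactive = the rest.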

SMILES	SENP6 inh	SENP8 block-1	SENP7 inh	HSP90 inh	Platelet DG rel	SENP8 block-2	HSP90 confirm	FLuc counter	SENP8 confirm	SENP6 confirm	SENP7 confirm	Casp3 SENP sel	Luc interf
c1ccc(-c2nc(-c3ccccn3)no2)cc1	96.2*	14.8	100.6*	45.9*	-9.6	94.7*	79.5*	70.3*	97.9*	99.1*	102.7*	98.9*	96.6*
Oc1c(N=Nc2ccccc2)sc2ccccc12	97.8*	1.3	98.9*	17.8*	55.8*	94.5*	48.4*	39.1*	75.3*	98.2*	103.1*	96.4*	9.9
COc1cc(C(=O)Nc2nc3ccc(S(C)(=O)=O)cc3s2)cc(OC)c1C	9.1	-257.9	-0.2	-3.5	30.8	1.7	·	·	·	·	·	·	·
CCCCNC(=O)c1nc(C2CCN(S(=O)(=O)c3ccccc3C(F)(F)F)CC2)oc1-c1ccccc1	·	17.0	·	·	·	·	·	·	·	·	·	·	·
Cc1ccc(S(=O)(=O)N2C[C@H]3C(=O)C[C@@H](c4ccccc4)N(S(=O)(=O)c4ccc(Br)cc4)[C@H]3C[C@H]2c2ccccc2)cc1	·	6.6	·	·	·	·	·	·	·	·	·	·	·
CC1(C)CC(=O)C/C(=N\NC(=O)CCc2ccc(S(=O)(=O)N3CCOCC3)cc2)C1	-9.6	6.4	5.2	-1.0	4.5	-4.7	·	·	·	·	·	·	·
CCOC(=O)C1(Cc2ccc(Cl)cc2)CCN(C(=O)c2cscn2)CC1	-4.2	10.3	-2.2	0.7	1.7	5.0	·	·	·	·	·	·	·
CC(=O)N/C(=N\c1nc(C)cc(C)n1)Nc1ccccc1Cl	-8.6	14.5	4.3	9.8	0.7	-5.7	·	·	·	·	·	·	·
Cc1cccc(OCCCC(=O)Nc2ccc(S(=O)(=O)Nc3onc(C)c3C)cc2)c1C	6.7	16.1	-2.4	-1.8	5.7	14.5	·	·	·	·	·	·	·
S=C(NCc1ccco1)N1CCN(c2ccccc2Cl)CC1	15.3	14.8	2.2	3.5	-3.7	10.4	·	·	·	·	·	·	·
COc1ccc(/C=C/C(=O)OCC(=O)NCc2ccco2)c(OC)c1	17.9	-40.1	5.1	-7.9	-9.1	-3.9	·	·	·	·	·	·	·
Cc1cc(/C=C2\SC(=O)N(C)C2=O)c(C)n1-c1ccc(O)cc1	60.7*	-92.6	-0.5	47.9*	-0.1	15.7	64.0*	63.4*	74.4*	71.8*	83.5*	30.5	68.9*
CN(C)c1ccc(/C=N/Nc2nc3ccccc3o2)cc1	77.5*	-290.8	96.7*	45.3*	4.4	77.5*	63.1*	62.0*	22.5	79.3*	97.3*	43.6	11.2
Nc1c(C(=O)Nc2ccccc2)nnn1-c1ccc2c(c1)OCCO2	84.6*	20.2	82.3*	23.6*	-39.3	76.3*	44.6*	31.0*	85.2*	84.3*	97.1*	81.6*	69.5*
O=C(COC(=O)c1cc(Br)ccc1O)NNC(=O)c1cccs1	1.0	-119.0	-2.8	·	·	-2.4	·	·	·	·	·	·	·
Oc1ccc(Br)cc1CNc1cccc2cccnc12	78.4*	-8.4	70.5*	25.4*	10.2	79.9*	1.8	0.5	9.4	29.2	6.6	1.5	1.3
O=[N+]([O-])c1ccc(Nc2ccc3ccccc3c2)nc1	-2.7	12.2	8.8	-0.3	-9.2	-15.8	·	·	·	·	·	·	·
O=C1/C(=C/N(C(=O)c2ccco2)c2ccc(Br)cc2)Sc2ccccc21	90.0*	-109.3	79.5*	17.4*	16.1	84.4*	57.2*	60.7*	11.3	51.0*	71.5*	44.5	40.4
